EPAC1 agonist – Validation qHTS for agonist of cAMP-regulated guanine nucleotide exchange factor 3 (EPAC1); actives 1% (n = 16,000); Potency, µM, without a hit: max response, positive = active, actives largely listed as activators; EPAC1 Rap1b BODIPY-GDP exchange, fluorescence; also: nearly all actives have a fitted effect of over 70% in size
EPAC2 antag – Validation qHTS for antagonist of cAMP-regulated guanine nucleotide exchange factor 4 (EPAC2); actives 1.7% (n = 16,000); Rap guanine nucleotide exchange factor 4 (Homo sapiens), Q8WZA2; Potency, µM (titrated, usually from 112 µM), without a hit: at the highest dose activity, negative = inhibition, most hits filed as inhibitors; EPAC2 Rap1B BODIPY-GDP exchange, fluorescence;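 also: 100% = activation by cAMP agonist control; nearly all actives have a fitted effect of over 40% in size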
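Fluorescent exchange read-out: 100 nM EPAC2 with 250 nM RAP1B–BODIPY-GDP and 50 uM GDP; BODIPY-GDP release lowers fluorescence. Read at 480/540 nm every 5 min for 30 min at room temperature; normalized to 6.5 mM cAMP.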
* marks the source's active call; other numbers are inactive results; i = inactive; ? = inconclusive; ! = repeats disagree; [ ] = remark or other dose. Only some compounds are listed: those with a hit (about 2.9% of all), similar ones and a draw of the others. Calls follow the shape of the dose curve; as a rule, active = well fitted curve in the direction sought with a large enough effect; inconclusive = small, poorly fitted or top-dose-only effect, or another doubt; inactive = no such curve, though single readings can be large; an effect the other way counts as inactive or inconclusive. Unless noted, % is scaled to controls: 0 for no effect and ±100 for the full control effect; potency is read from the fitted curve at half-maximal effect.

SMILES	EPAC1 agonist	EPAC2 antag
CCC(=O)O[C@H]1[C@@H](N2CCCCC2)C[C@H]2[C@@H]3CC[C@H]4C[C@H](OC(C)=O)[C@@H](N5CCCCC5)C[C@]4(C)[C@H]3CC[C@@]21C	8%	-14%
CC(=O)O[C@H]1C[C@H](O[C@H]2[C@@H](O)C[C@H](O[C@H]3[C@@H](O)C[C@H](O[C@H]4CC[C@@]5(C)[C@H](CC[C@@H]6[C@@H]5C[C@@H](O)[C@]5(C)[C@@H](C7=CC(=O)OC7)CC[C@]65O)C4)O[C@@H]3C)O[C@@H]2C)O[C@H](C)[C@H]1O[C@@H]1O[C@H](CO)[C@@H](O)[C@H](O)[C@H]1O	-35%	14%
CCCCc1ccc(C(=O)O)nc1	-1%	-6%
CN1[C@H]2CC[C@@H]1[C@@H](C(=O)O)[C@@H](OC(=O)c1ccccc1)C2	3%	?
C[C@@H]1[C@H]2Cc3ccc(O)cc3[C@]1(C)CCN2C	4%	48%[453 µM]
C[C@]12CC[C@@H](O)C[C@H]1CC[C@@H]1[C@H]2CC[C@]2(C)C(=O)CC[C@@H]12	-20%	4%
N#C/C(=C\c1ccc(O)c(O)c1)C(N)=S	-21%	?
CC(=O)O[C@H]1C[C@H](O[C@H]2[C@@H](O)C[C@H](O[C@H]3[C@@H](O)C[C@H](OC4CC[C@@]5(C)[C@H](CC[C@@H]6[C@@H]5CC[C@]5(C)[C@@H](C7=CC(=O)OC7)CC[C@]65O)C4)O[C@@H]3C)O[C@@H]2C)O[C@H](C)[C@H]1O[C@@H]1O[C@H](CO)[C@@H](O)[C@H](O)[C@H]1O (stereo not given in full)	-12%	1%
NC(=O)[C@H](Cc1ccccc1)NC(=O)[C@H](Cc1c[nH]c2ccccc12)NC(=O)[C@@H]1CCCN1C(=O)[C@@H](N)Cc1ccc(O)cc1	-8%	4%[11.4 µM]
CC1=NCCc2c1[nH]c1cc(O)ccc21	79µM*	i
Oc1c(Cl)c(Cl)c(Cl)c(Cl)c1Cl	-64%	14µM*
NC(Cc1cc(O)c(O)cc1O)C(=O)O (stereo not given)	18%	13µM*
CC(C)=CCN1CC[C@]2(C)c3cc(O)ccc3C[C@H]1[C@H]2C	1%	-11%[239 µM]
O=C1C[C@@H]2OCC=C3CN4CC[C@]56c7ccccc7N1[C@H]5[C@H]2[C@H]3C[C@H]46	2%	-2%
O=C1Nc2ccc(Cl)cc2C(c2ccccc2)=NC1O (stereo not given)	3%	?
N[C@@H](CCl)C(=O)O	-8%	9%
N#CC(C#N)=Cc1cc(O)c(O)c(O)c1	-19%	89µM*!
O=c1oc2ccccc2c(O)c1C(CC(O)c1ccc(-c2ccc(Br)cc2)cc1)c1ccccc1 (stereo not given)	-14%	79µM*
CCCCC/C=C\C/C=C\C/C=C\C/C=C\CCCC(=O)NCC(=O)O	8%	40%
CC(=O)Oc1c2c(c(CC=C(C)C)c3c1C(=O)C1=CC4CC5C(C)(C)OC(C/C=C(\C)C(=O)O)(C4=O)[C@]15O3)OC(C)(CCC=C(C)C)C=C2 (stereo not given in full)	-207%	71µM*
CC(C)[C@H]1C(=O)N2CCC[C@H]2[C@]2(O)O[C@](NC(=O)[C@@H]3C[C@@H]4c5cccc6[nH]cc(c56)C[C@H]4N(C)C3)(C(C)C)C(=O)N12	1%	5%
COC(=O)/C(C)=C\CC12OC(C)(C)C3CC(C=C4C(=O)c5c(OC)c6c(c(CC=C(C)C)c5OC431)OC(C)(CCC=C(C)C)C=C6)C2=O (stereo not given)	-78%	-23%
C[C@@H]1[C@@H]2Cc3ccc(O)cc3[C@@]1(C)CCN2CCc1ccccc1	14%	12%[239 µM]
CCOP(=O)(NC(C)C)Oc1ccc(SC)c(C)c1 (stereo not given)	-45%	50µM*
C[C@]12CC[C@H](O)C[C@H]1CC[C@@H]1[C@@H]2CC[C@]2(C)[C@@H](c3ccc(=O)oc3)C[C@H]3O[C@]132	-10%	-5%
CCOC(=O)[C@]12Cc3cc(N(C)C)ccc3[C@H]1N(Cc1ccccc1)C(=O)c1ccccc12	29%	79µM*
CCCCCC1C(=O)O[C@H](C)[C@@H](NC(=O)c2cccc(NC=O)c2O)C(=O)OC(C)C1OC(=O)CC(C)C (stereo not given in full)	-195%	56µM*
CCc1cc(OC)c(C[C@@H](C)N)cc1OC	4%	-3%[239 µM]
CC[C@H]1C[C@@H]2C[C@H]3c4[nH]c5ccc(OC)cc5c4CCN(C2)[C@@H]13	15%	15%[239 µM]
CCCCC/C=C\C/C=C\C/C=C\C/C=C\CCCC(=O)Nc1ccc(O)cc1	-70%	32µM*

Assay outcomes as filed in PubChem BioAssay.
